Shown are actives, neighbours in structure and some others; about 4.7% of the full set was active somewhere.
ADAM10 inh – human ADAM10 inhibitors, primary screen, biochemical, QFRET, HTS | Disintegrin and metalloproteinase domain-containing protein 10 (Homo sapiens), O14672 | recombinant ADAM10, EDANS/DABCYL FRET peptide cleavage, 3 h | inhibition, % at 7 µM | 0.62% of 370,000 active | AID 720582, 2013;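 active = inhibition above a per-campaign cutoff equal to the mean of compounds falling between control-based bounds plus 3 SD, cut at about 20% in these data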
MPTP inh – mitochondrial permeability transition pore inhibitors, primary screen, biochemical, isolated mouse mitochondria, absorbance | Ca2+ swelling absorbance, 30 min | inhibition, % at 10 µM | 1.4% of 360,000 active | AID 602449, 2012;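 active = inhibition of 50% or more, scaled per plate between neutral and stimulator controls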
ADAM17 inh – ADAM17 inhibitors, primary screen, biochemical, QFRET. Disintegrin and metalloproteinase domain-containing protein 17 (Homo sapiens), P78536. recombinant ADAM17, EDANS/DABCYL FRET peptide cleavage. inhibition, % at 6.95 µM. 0.83% of 370,000 active;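 active = inhibition above the mean of compounds lying between control limits plus 3 SD, set per campaign, cut at about 8.5% in these data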
rCAG binder – binders of r(CAG) RNA repeats, primary screen, biochemical, fluorescence. inhibition, % at 3 µM. 1.3% of 370,000 active. r(CAG) RNA repeat, TO-PRO-1 dye displacement fluorescence. AID 651821, 2012;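 active = inhibition above the plate cutoff, the mean of all test compounds on that plate plus 3 SD, cut at about 35% in these data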;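 note: higher means more dye released from RNA so lower well fluorescence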
Pemphigus Ab inh – inhibitors of pemphigus antibody binding to DSG3, primary screen, biochemical, bead-based, flow cytometry, scFv-GFP; DSG3-coupled beads, scFv-anti-DSG3-GFP binding; hits give low values; binding (percent of control), % at 10 µM; 0.48% of 310,000 active;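 active = binding more than 3 SD below its plate's average and above zero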;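 note: hits lower antibody fragment binding to DSG3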
Target sequence (P32926 whole entry, looked up, the tested form may be a part): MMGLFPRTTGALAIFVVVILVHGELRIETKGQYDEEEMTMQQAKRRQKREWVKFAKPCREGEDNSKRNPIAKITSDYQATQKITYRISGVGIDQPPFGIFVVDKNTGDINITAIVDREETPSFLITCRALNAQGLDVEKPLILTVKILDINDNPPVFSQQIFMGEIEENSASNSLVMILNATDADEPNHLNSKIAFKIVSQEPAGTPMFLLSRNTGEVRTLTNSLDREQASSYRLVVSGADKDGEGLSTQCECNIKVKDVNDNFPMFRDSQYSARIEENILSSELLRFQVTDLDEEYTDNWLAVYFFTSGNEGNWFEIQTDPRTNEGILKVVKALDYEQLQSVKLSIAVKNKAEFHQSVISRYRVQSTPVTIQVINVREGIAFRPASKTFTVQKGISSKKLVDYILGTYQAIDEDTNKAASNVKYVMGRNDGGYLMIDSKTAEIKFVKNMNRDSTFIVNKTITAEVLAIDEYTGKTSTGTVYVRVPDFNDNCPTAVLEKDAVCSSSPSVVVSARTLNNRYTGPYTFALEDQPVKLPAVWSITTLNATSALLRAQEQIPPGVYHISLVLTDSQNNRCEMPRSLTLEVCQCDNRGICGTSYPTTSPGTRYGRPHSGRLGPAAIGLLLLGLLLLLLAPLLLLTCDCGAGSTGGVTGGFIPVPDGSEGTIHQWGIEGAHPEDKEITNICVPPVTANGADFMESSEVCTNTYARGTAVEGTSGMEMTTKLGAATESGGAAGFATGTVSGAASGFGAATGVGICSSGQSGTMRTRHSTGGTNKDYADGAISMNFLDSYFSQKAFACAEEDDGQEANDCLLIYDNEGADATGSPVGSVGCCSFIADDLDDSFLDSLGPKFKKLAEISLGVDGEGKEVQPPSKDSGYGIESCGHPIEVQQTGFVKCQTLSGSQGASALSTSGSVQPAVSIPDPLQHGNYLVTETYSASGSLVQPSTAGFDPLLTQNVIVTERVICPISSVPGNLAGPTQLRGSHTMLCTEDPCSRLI
proKLK7 act – proKLK7 zymogen activators, primary screen, biochemical, fluorescence intensity | 0.9% of 370,000 active | purified proKLK7, EDANS-DABCYL substrate fluorescence; 100% is mature enzyme control, 0% vehicle | activation, % at 7 µM | AID 652039, 2013;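 active = activation above the mean of all tested compounds plus 3 SD, computed per campaign excluding outliers beyond control limits, cut at about 13% in these data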
proKLK7 act conf – proKLK7 zymogen activators, confirmation, biochemical, fluorescence intensity, triplicate. purified proKLK7, EDANS-DABCYL substrate fluorescence; scaled: vehicle 0, mature enzyme 100. shares compounds with proKLK7 act. activation, % at 7 µM. 68% of 3,200 active. AID 686949, 2013;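 active = activation, as change over the incubation, above the mean of all tested compounds plus 3 SD, cut at about 13% in these data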
EDANS-DABCYL int – EDANS-DABCYL substrate optical interference, artefact control for kallikrein-7 zymogen activator project, biochemical, fluorescence intensity, high throughput; no enzyme, 4 h; solvent 0%, active enzyme control 100%; shares compounds with proKLK7 act; 80% of 3,200 active; AID 686952, 2013; activation, % at 7 µM;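 active = activation above the all-compound mean plus 3 SD, ignoring values outside control-based bounds, cut at about 4.8% in these data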;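 note: value is the 4 h activation minus the activation read at time zero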
K7 EDANS ctr – optically interferes with EDANS-DABCYL fluorescence, kallikrein-7 activator counter-screen | shares compounds with proKLK7 act | AID 720493 | EC50, µM | 20% of 250 active | EDANS-DABCYL peptide fluorescence interference, no enzyme;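 active = compounds that raise the fluorescence signal in this interference counterscreen, with EC50 at or below 10 µM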;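 note: intact quenched peptide substrate alone read at 355 nm excitation and 520 nm emission; signal is fluorescence gain from T0 to T4 after four hours at room temperature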
Large screens that a line does not name were inactive (follow-up assays come after a bar, where shown).

CC(C)CNC(=O)OCc1cn(Cc2ccc(F)c(F)c2)nn1	none (no result: MPTP inh, Pemphigus Ab inh)
CCOC(=O)c1csc(NC(=O)C2CCCN(S(=O)(=O)c3cc(OC)ccc3OC)C2)n1 (stereo not given)	none (no result: MPTP inh, Pemphigus Ab inh)
COCCNC(=O)C1(C)CCCN(Cc2ccc3ccccc3c2Br)C1 (stereo not given)	none (no result: Pemphigus Ab inh)
Cc1ccccc1-n1c(=O)c(C#N)cc2c(=O)n3ccccc3nc21	proKLK7 act 13 | proKLK7 act conf 71 | EDANS-DABCYL int 73
Cc1ccc(NC(=O)Cc2cccc(OC(F)(F)F)c2)c(S(=O)(=O)N2CCOCC2)c1	none (no result: MPTP inh, Pemphigus Ab inh)
COc1ccc(NC(=O)Nc2cc(C)ccc2OC)cc1	none
Cc1cccc(C)c1NC(=O)C(c1ccnc2ccccc12)N1CCN(C)CC1 (stereo not given)	none (no result: Pemphigus Ab inh)
NC(=O)c1cccc2cc3ccccc3cc12	proKLK7 act 53.5 | proKLK7 act conf 65.1 | EDANS-DABCYL int 71.8
CS(=O)(=O)c1ccc(S(=O)(=O)NCC2CCN(C(=O)C(=O)c3cc4ccccc4o3)CC2)cc1	none (no result: MPTP inh, Pemphigus Ab inh)
O=C(CCNS(=O)(=O)c1cccc(C(F)(F)F)c1)NCc1ccco1	none (no result: Pemphigus Ab inh)
CN1CCN(S(=O)(=O)c2ccc3c4c(cccc24)C(=O)N3)CC1	proKLK7 act 66 | proKLK7 act conf 41 | EDANS-DABCYL int 49
C[C@@H]1CN([C@H](C)CO)C(=O)c2cc(NS(=O)(=O)c3ccccc3)ccc2O[C@@H](C)CCCCO[C@@H]1CN(C)Cc1ccccc1	none (no result: MPTP inh, Pemphigus Ab inh)
CCC(C)NC(=O)c1cc(-c2cccs2)nc2ccccc12 (stereo not given)	proKLK7 act 26 | proKLK7 act conf inactive | EDANS-DABCYL int inactive
O=S(=O)(Nc1ccc(-c2cn3cccnc3n2)cc1)c1ccccc1	proKLK7 act 65 | proKLK7 act conf 22 | EDANS-DABCYL int 22
C[C@H](O)[C@@H]1CN2CCc3c([nH]c4ccccc34)[C@@H]2C[C@@H]1N(C)C(=O)Nc1ccc(F)cc1	proKLK7 act 15.7 | proKLK7 act conf inactive | EDANS-DABCYL int inactive
Nc1cccc(-c2cccc3nncn23)c1	proKLK7 act 29 (no result: Pemphigus Ab inh) | proKLK7 act conf inactive | EDANS-DABCYL int inactive
O=C(Nc1cccc(C(F)(F)F)c1)OC1CC2CC1[C@H]1CCCCN1[C@H]2Cc1ccccc1 (stereo not given in full)	none (no result: MPTP inh, Pemphigus Ab inh)
Oc1ccccc1-c1cc(-c2ccccc2)n[nH]1	none
Cc1ccc(CN2CCCCC(NC(=O)Nc3ccccc3F)C2=O)cc1 (stereo not given)	none (no result: MPTP inh, Pemphigus Ab inh)
[S-]c1nnc(-c2ccc(Br)cc2)n1-c1ccccc1.[Zn+2]	none
COc1ccc(NC(=O)c2ccc(NC(=O)CSc3nc(N)cc(=O)[nH]3)cc2)cc1	proKLK7 act 23.4 | proKLK7 act conf 17.3 | EDANS-DABCYL int 13.8 | K7 EDANS ctr inactive
O=S(=O)(c1ccccc1)N1CCCc2nc(-c3ccccc3)ccc21	none (no result: MPTP inh, Pemphigus Ab inh)
CCCOc1nc2ccccc2cc1/C=C/C(=O)O	proKLK7 act 17 | proKLK7 act conf inactive | EDANS-DABCYL int 11
COc1cccc2[nH]c3c(N4CCC(C(N)=O)CC4)ncnc3c12	proKLK7 act 25.3 | proKLK7 act conf 46.6 | EDANS-DABCYL int 42.9
O=C1c2cccc3cccc(c23)C(=O)N1c1ccccc1Cl	proKLK7 act 45.9 | proKLK7 act conf 25.6 | EDANS-DABCYL int 22.2
COCCn1c2nc(=O)n(-c3ccccc3)c(=O)c-2nc2ccccc21	proKLK7 act 49 | proKLK7 act conf 40 | EDANS-DABCYL int 45
Cc1ccc(-c2cc(C(=O)NCCN3CCOCC3)c3ccccc3n2)o1	proKLK7 act 49 | proKLK7 act conf 49 | EDANS-DABCYL int 66

High-throughput results from PubChem BioAssay.
